# RecA splice inh: inhibitors of M. tuberculosis RecA intein splicing | inhibition, % (no concentration beside the values) | 290,000 tested, 0.75% active | P9WHJ3 | cell-free RecA intein splicing, fluorescence; in the data active = inhibition above about 30%; inconclusive = no clear call, values can overlap the other calls
# Target sequence (P9WHJ3 whole entry, looked up, canonical isoform): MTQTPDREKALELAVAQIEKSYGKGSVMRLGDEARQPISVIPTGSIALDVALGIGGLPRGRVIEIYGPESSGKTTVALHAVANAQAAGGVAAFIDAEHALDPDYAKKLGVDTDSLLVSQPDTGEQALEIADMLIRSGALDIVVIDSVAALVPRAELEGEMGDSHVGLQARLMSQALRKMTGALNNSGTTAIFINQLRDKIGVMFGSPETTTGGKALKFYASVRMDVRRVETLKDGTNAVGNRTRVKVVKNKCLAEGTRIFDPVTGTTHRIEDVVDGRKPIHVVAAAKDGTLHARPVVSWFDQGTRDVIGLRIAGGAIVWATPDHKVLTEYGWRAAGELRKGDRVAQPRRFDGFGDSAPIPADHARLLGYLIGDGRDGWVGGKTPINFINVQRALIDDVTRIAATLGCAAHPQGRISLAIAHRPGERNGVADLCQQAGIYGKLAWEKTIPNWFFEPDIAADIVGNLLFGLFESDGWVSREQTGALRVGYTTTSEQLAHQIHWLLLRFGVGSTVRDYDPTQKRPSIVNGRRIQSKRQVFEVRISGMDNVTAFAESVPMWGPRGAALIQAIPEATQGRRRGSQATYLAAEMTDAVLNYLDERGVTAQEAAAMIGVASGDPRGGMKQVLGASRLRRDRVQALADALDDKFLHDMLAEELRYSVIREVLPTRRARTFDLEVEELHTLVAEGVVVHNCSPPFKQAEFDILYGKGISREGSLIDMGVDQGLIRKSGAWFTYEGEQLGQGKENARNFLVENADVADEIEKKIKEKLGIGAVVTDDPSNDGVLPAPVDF
# TcdB inh: blocks C. difficile toxin B glycohydrolase activity; P18177; 350,000 tested, 0.24% active; TcdB glycohydrolase enzymatic assay, plate reader; inhibition, % at 9.99 µM; AID 652162; in the data active = inhibition above about 10%
# FadD28 FP inh: M. tuberculosis FadD28 bisubstrate binding inhibition; 360,000 tested, 0.22% active; FadD28 bisubstrate probe binding, fluorescence polarization; inhibition, % at 12.5 µM; in the data active = inhibition above about 8.5%, passing the limit was not always enough; inconclusive = no clear call, values can overlap the other calls
# UGM FP inh: inhibitors of M. tuberculosis UDP-galactopyranose mutase; AID 504406; inhibition, % at 10 µM; P9WIQ1; 320,000 tested, 0.06% active; purified UGM, fluorescence polarization probe displacement; in the data active = inhibition above about 10%, passing the limit was not always enough; inconclusive = no clear call, values can overlap the other calls
# Mtb BioA inh: BioA (M. tuberculosis) enzyme inhibition. purified M. tuberculosis BioA enzyme, plate reader. inhibition, % at 9.99 µM. 360,000 tested, 0.096% active. AID 602481; in the data active = inhibition above about 40%; inconclusive = no clear call, values can overlap the other calls
# Rv3671c protease: Rv3671c (M. tuberculosis) protease inhibition. P9WHR9. inhibition, % at 5.96 µM. 320,000 tested, 0.048% active. AID 2606; in the data active = inhibition above about 38%;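 also: extracellular domain of Rv3671c used as enzyme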
# GFP chromo cs: counter-screen: blocks GFP chromophore formation; shares compounds with RecA splice inh; cell-free GFP chromophore formation, fluorescence; EC50, µM; 2,100 tested, 83% active; AID 434968; call rule not given here
# Hits are given with their value; – = inactive; ? = inconclusive; · = not tested or not shown. Most compounds without a hit are left out; they make up all but 0.97% or so of the library.
SMILES,RecA splice inh,TcdB inh,FadD28 FP inh,UGM FP inh,Mtb BioA inh,Rv3671c protease,GFP chromo cs
CN(CC(=O)Nc1ccc(OC(F)(F)F)cc1)C(=O)Cn1c(=O)cnc2ccccc21,·,–,–,–,–,–,·
COc1ccc2c(c1)C(=O)N(c1ccccc1OC)C(=O)C2,–,–,–,–,·,–,·
CC(C)(C)c1cc[n+](C2=C([O-])c3ccccc3C(=O)/C2=N\S(=O)(=O)c2cccs2)cc1,78,–,–,–,–,–,0.96
COC(=O)c1cc(C)nc2c1C(=O)C(=O)C=C2N1CCOCC1,96,–,?,–,–,–,0.97
Cc1ccc(S(=O)(=O)N2C[C@H](O)COC[C@H]3O[C@H](CC(=O)NCC4CCCCC4)CC[C@@H]32)cc1,·,–,·,·,–,·,·
Cc1ccc(S(=O)(=O)/N=C2\C=C(NS(=O)(=O)c3ccccc3)C(=O)c3ccccc32)cc1,·,–,–,·,–,·,·
CS(=O)(=O)C1=NSC2=NC(=O)/C(=C\c3ccc(OC(=O)c4ccco4)cc3)C(=N)N21,35.0,·,·,–,·,–,–
Cc1ccc(C2=NN(C(=O)CCl)C(c3cccs3)C2)o1 (stereo unspecified),74,–,–,–,·,–,4.6
N#C[C@H]1[C@H](c2ccccc2)[C@](C#N)(C(=O)c2ccccc2)[C@@H]2C=Cc3ccccc3N21,53,·,·,·,·,·,23
Nc1ccccc1S(=O)(=O)NC1=NCCCCC1,30.0,·,–,–,–,–,–
CCOC(=O)Cc1[nH]nc2c1C(c1ccoc1)C(C#N)=C(N)O2 (stereo unspecified),65,–,–,–,·,–,26
CSc1nc(-c2ccc(Cl)cc2)nn1C(=O)c1ccco1,38,·,–,–,·,–,–
CC(=O)NC[C@H]1[C@@H](c2ccc(-c3ccccc3F)cc2)[C@@H](CO)N1C(C)=O,·,–,·,·,–,·,·
CC(=O)Nc1ccc(NC(=O)CSc2ncc(C(=O)Nc3ccc(F)cc3)c(=O)n2C)cc1,32,–,–,–,–,–,–
COCC#Cc1cnc2c(c1)C(=O)N([C@H](C)CO)C[C@H](C)[C@@H](CN(C)Cc1ccc(F)cc1)O2,·,–,·,·,–,·,·
COC(=O)C(O)(c1c(C)[nH]n(-c2ccccc2)c1=O)C(F)(F)F (stereo unspecified),92.0,·,–,–,·,–,7.54
Cc1nc2ccccn2c1C(=O)/C=C/c1ccc(F)cc1,–,·,–,–,–,–,·
CN(C)C(=O)C[C@H]1CC[C@H]2[C@@H](COc3ccc(NC(=O)c4cnccn4)cc3C(=O)N2C)O1,·,–,·,·,–,·,·
Cc1cc(C)c(C(CC(=O)c2cccs2)C(C#N)C#N)c(C)c1 (stereo unspecified),83.4,–,–,–,·,–,8.59
COc1ccc(C(O)c2nccc3cc(OC)c(OC)cc23)cc1OC (stereo unspecified),53,–,–,–,·,–,25
Cc1sc(NC(=O)CCl)c(C(=O)c2ccccc2)c1C,63,·,–,–,–,–,32
O=C(NCC[C@@H]1CC[C@H](NC(=O)C2CC2)[C@H](CO)O1)c1ccc(F)cc1,·,–,·,·,–,·,·
Cc1cc(=O)n(CCCc2ccccc2)[nH]1,91.9,–,–,–,–,–,8.02
O=[N+]([O-])c1c(Nc2ccccc2O)cc(Cl)c2nonc12,96,–,–,–,–,·,1.5
COC(=O)CCC(=O)OC1(C)C(=O)C2=CN(CCN3CCOCC3)C(c3ccc(OC)cc3)=CC2=C(Br)C1=O (stereo unspecified),–,·,·,–,·,–,·
SMILES,RecA splice inh,TcdB inh,FadD28 FP inh,UGM FP inh,Mtb BioA inh,Rv3671c protease,GFP chromo cs
COc1ccccc1CNC(=O)C[C@H]1C[C@H]2c3cc(NC(=O)NC4CCCC4)ccc3O[C@H]2[C@H](CO)O1,·,–,·,·,–,·,·
C[C@@H]1CN([C@H](C)CO)C(=O)c2cc(NC(=O)NC3CCCCC3)ccc2O[C@@H](C)CCCCO[C@@H]1CN(C)S(=O)(=O)c1ccc(F)cc1,·,–,·,·,–,·,·
COc1ccc(N2C(=O)C(Cl)=C(N3CCCC(C)C3)C2=O)cc1 (stereo unspecified),–,·,–,–,–,–,·
Cc1nn(-c2ccccc2)c2c1C(c1cccs1)C(C#N)=C(N)O2 (stereo unspecified),91.9,·,–,–,–,–,9.81
CC(=O)Nc1cccc(NC(=O)CSc2ncc(C(=O)Nc3ccccc3)c(=O)n2C)c1,47,–,–,–,·,–,40
COC(=O)[C@H]1[C@H](CO)[C@H]2Cn3c(ccc(C4=CCCC4)c3=O)[C@H]2N1CC1CCOCC1,·,–,·,·,–,·,·
COc1ccc(C(=O)Nc2ccncc2)cc1[N+](=O)[O-],39,–,–,–,–,·,–
CO[C@@H]1CN(C)C(=O)c2cc(NC(=O)c3ccc(F)cc3)ccc2OC[C@@H](C)NC[C@@H]1C,·,·,·,·,–,·,·
COc1ccc(/C=N/n2c(-c3cc(C)[nH]n3)n[nH]c2=S)cc1,·,–,–,–,·,–,·
CCN1C(=O)c2c(C)nc3ccccc3c2C1=O,47,–,–,–,·,–,2.2
O=C1C(Cl)=C(N2CCCCC2)C(=O)C(Cl)=C1c1cnc(N2CCCCC2)s1,35,·,–,·,–,·,0.45
CCC(=O)N1[C@H](CO)[C@@H](c2ccccc2)C12CN(C(=O)c1ccc(F)cc1)C2,·,–,·,·,·,·,·
C[C@H](CO)N1C[C@H](C)[C@@H](CN(C)CC2CCCCC2)Oc2ccc(NC(=O)CCN3CCOCC3)cc2CC1=O,·,–,·,·,–,·,·
Cc1ccc(Cl)cc1NC1=C/C(=N\S(=O)(=O)c2cccs2)c2ccccc2C1=O,–,–,–,–,–,–,·
COc1ccc(S(=O)(=O)N(C)C[C@H]2OCCCC[C@H](C)Oc3ccc(NC(=O)Nc4c(C)noc4C)cc3C(=O)N([C@H](C)CO)C[C@H]2C)cc1,·,–,·,·,–,·,·
C[C@@H]1CN([C@@H](C)CO)S(=O)(=O)c2ccc(C#CC3CCCC3)cc2O[C@@H]1CN(C)C(=O)C1CC1,·,–,·,·,–,·,·
CCCCn1c(NC(=O)c2ccc(Br)o2)c(S(=O)(=O)c2ccccc2)c2nc3ccccc3nc21,90.1,·,–,–,–,–,?
Cc1ccc(-c2ccc3c(c2)O[C@H](CN(C)Cc2cccnc2)[C@@H](C)CN([C@@H](C)CO)S3(=O)=O)cc1,·,–,·,·,–,·,·
O=C(C[C@@H]1C=C[C@H](NC(=O)C2CC2)[C@@H](CO)O1)NCc1ccncc1,·,–,·,·,–,·,·
O=C(C[C@@H]1CC[C@@H](NS(=O)(=O)c2ccc(F)cc2)[C@@H](CO)O1)NC1CCCCC1,·,–,·,·,–,·,·
O=c1[nH][nH]c(-c2ccccc2O)c1C(C[N+](=O)[O-])c1ccccc1 (stereo unspecified),–,·,–,–,·,–,·
COC(=O)c1nc(-c2ccc3c(n2)C(=O)C(N)=C(OC)C3=O)c(N)c(-c2ccc(OC)c(OC)c2O)c1C,94,–,–,–,–,–,0.84
COc1ccc(-n2nc3c(c2NC(=O)CCl)CSC3)cc1,34,–,–,–,–,–,–
COc1ccc(NC(=O)N(C)C[C@@H]2OCCCC[C@@H](C)Oc3ccc(NS(=O)(=O)c4ccc(Cl)cc4)cc3C(=O)N([C@@H](C)CO)C[C@H]2C)cc1,·,–,·,·,–,·,·
CC1=CC(=Nc2c(C)n(C)n(-c3ccccc3)c2=O)C=CC1=O,57,·,·,–,·,–,27
O=C(C[C@@H]1CC[C@@H]2[C@H](COC[C@H](O)CN2S(=O)(=O)c2cccc(Cl)c2)O1)NC1Cc2ccccc2C1,·,–,·,·,–,·,·
Cc1ccc(-c2cc(=O)[nH][nH]2)c(C)c1,95,·,–,–,–,–,2.9
O=C(O)C1Nc2c(Cl)cc(Cl)c(Cl)c2C2C=CCC12 (stereo unspecified),–,–,–,–,–,–,·

# Source: PubChem BioAssay
